Results taken from PMC5700166.

Columns and labels:
[1] = molecular target: T1, GST-Dm-Relish (Drosophila melanogaster, UniProt Q94527 99-473); test: protein-binding microarray (PBM); PBM: ~300 nM protein, 6 mM HEPES pH 7.8, 80 mM KCl, 0.5 mM EDTA, 0.5 mM EGTA, 6% glycerol, 35 ng/ul poly-dIdC, 1% milk, 1 h, room temperature; Ap Aiptasia and Nv Nematostella (sea anemones) / Co Capsaspora / Aq Amphimedon (sponge) / Dm Drosophila / Hu human; RHD is the Rel homology domain; high values mean tight binding; details: dsDNA, one strand shown
T1 sequence: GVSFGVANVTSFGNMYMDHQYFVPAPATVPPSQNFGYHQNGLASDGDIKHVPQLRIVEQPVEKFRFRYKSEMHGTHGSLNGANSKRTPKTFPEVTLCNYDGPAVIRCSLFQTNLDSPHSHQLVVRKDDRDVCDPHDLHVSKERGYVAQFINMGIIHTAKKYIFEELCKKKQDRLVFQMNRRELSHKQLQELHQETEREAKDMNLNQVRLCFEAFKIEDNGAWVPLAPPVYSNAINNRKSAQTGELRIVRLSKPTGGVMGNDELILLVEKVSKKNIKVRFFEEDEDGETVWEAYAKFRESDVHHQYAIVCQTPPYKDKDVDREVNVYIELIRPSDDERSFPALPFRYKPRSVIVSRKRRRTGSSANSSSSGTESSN

[2] = molecular target: T2, GST-Aq-NF-kB (Amphimedon queenslandica, UniProt A9Y5G7 2-389); test: as above; details: dsDNA, one strand shown
T2 sequence: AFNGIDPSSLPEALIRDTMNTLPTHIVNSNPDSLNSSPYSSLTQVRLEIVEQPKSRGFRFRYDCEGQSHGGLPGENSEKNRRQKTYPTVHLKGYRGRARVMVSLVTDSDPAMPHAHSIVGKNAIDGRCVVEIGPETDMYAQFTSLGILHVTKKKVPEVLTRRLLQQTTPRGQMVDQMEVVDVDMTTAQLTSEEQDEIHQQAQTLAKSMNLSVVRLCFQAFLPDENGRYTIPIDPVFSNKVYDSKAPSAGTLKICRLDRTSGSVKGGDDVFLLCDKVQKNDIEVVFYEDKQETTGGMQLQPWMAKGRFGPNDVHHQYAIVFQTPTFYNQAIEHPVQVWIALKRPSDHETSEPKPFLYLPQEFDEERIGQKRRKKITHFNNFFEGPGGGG

| Sequence | binding signal [1] [z-score] | binding signal [2] [z-score] |
| --- | --- | --- |
| CCGATTAACATCACGGAAAATCCTGATGTTAATCGGGTCTTGATTCGCTTGACGCTGCTG | 1.04 | 3.9 |
| CCGATTAACATCACGTAAAACCCTGATGTTAATCGGGTCTTGATTCGCTTGACGCTGCTG | 3.01 | 2.12 |
| CCGATTAACATCACCGGAAATCCTGATGTTAATCGGGTCTTGATTCGCTTGACGCTGCTG | 2.06 | 2.27 |
| CCGATTAACATCACGTAAATTCCTGATGTTAATCGGGTCTTGATTCGCTTGACGCTGCTG | 1.43 | 1.08 |
| CCGATTAACATCAGGAATTTCTATGATGTTAATCGGGTCTTGATTCGCTTGACGCTGCTG | 1.28 | 1.23 |
| CCGATTAACATCAGAGGAATTCCTGATGTTAATCGGGTCTTGATTCGCTTGACGCTGCTG | 2.63 | 2.12 |
| CCGATTAACATCACGGTTTTTCCTGATGTTAATCGGGTCTTGATTCGCTTGACGCTGCTG | 3.51 | 3.6 |
| CCGATTAACATCACGGAAAGTCCTGATGTTAATCGGGTCTTGATTCGCTTGACGCTGCTG | 3.12 | 5.28 |
| CCGATTAACATCAAGTAAATTCCTGATGTTAATCGGGTCTTGATTCGCTTGACGCTGCTG | 2.49 | 1.35 |
| CCGATTAACATCAGGAATTCCGATGATGTTAATCGGGTCTTGATTCGCTTGACGCTGCTG | 2.4 | 1.28 |
| CCGATTAACATCAGGTTTTTCCATGATGTTAATCGGGTCTTGATTCGCTTGACGCTGCTG | 2.68 | 2.64 |
| CCGATTAACATCAGGATTTTTCATGATGTTAATCGGGTCTTGATTCGCTTGACGCTGCTG | 1.76 | 1.09 |
| CCGATTAACATCAGGTATTTCCATGATGTTAATCGGGTCTTGATTCGCTTGACGCTGCTG | 2.79 | 3.5 |
| CCGATTAACATCACGGGCATCCCTGATGTTAATCGGGTCTTGATTCGCTTGACGCTGCTG | 5.06 | 3.09 |
| CCGATTAACATCACGTAATTTCCTGATGTTAATCGGGTCTTGATTCGCTTGACGCTGCTG | 1.85 | 1.14 |
| CCGATTAACATCAAAAATTTCCGTGATGTTAATCGGGTCTTGATTCGCTTGACGCTGCTG | 1.61 | 2.63 |
| CCGATTAACATCAGAAAATTCCATGATGTTAATCGGGTCTTGATTCGCTTGACGCTGCTG | 1.53 | 1.51 |
| CCGATTAACATCACGGAAACCACTGATGTTAATCGGGTCTTGATTCGCTTGACGCTGCTG | 3.59 | 1.46 |

| Sequence | binding signal [1] [z-score] | binding signal [2] [z-score] |
| --- | --- | --- |
| CCGATTAACATCAAAGAAATTCCTGATGTTAATCGGGTCTTGATTCGCTTGACGCTGCTG | 1.96 | 1.44 |
| CCGATTAACATCACAGGAATTCCTGATGTTAATCGGGTCTTGATTCGCTTGACGCTGCTG | 3.05 | 2.17 |
| CCGATTAACATCAGGAATTCCACTGATGTTAATCGGGTCTTGATTCGCTTGACGCTGCTG | 3.07 | 1.57 |
| CCGATTAACATCAGGATTTACCATGATGTTAATCGGGTCTTGATTCGCTTGACGCTGCTG | 3.08 | 1.48 |
| CCGATTAACATCAAAATTTTCCTTGATGTTAATCGGGTCTTGATTCGCTTGACGCTGCTG | 2.92 | 1.12 |
| CCGATTAACATCAAGGAAAGTCCTGATGTTAATCGGGTCTTGATTCGCTTGACGCTGCTG | 3.16 | 4.65 |
| CCGATTAACATCAACGGAATTCCTGATGTTAATCGGGTCTTGATTCGCTTGACGCTGCTG | 2.11 | 1.66 |
| CCGATTAACATCAAAAAACTTCCTGATGTTAATCGGGTCTTGATTCGCTTGACGCTGCTG | 1.56 | 1.4 |
| CCGATTAACATCAGGAGTTTCCATGATGTTAATCGGGTCTTGATTCGCTTGACGCTGCTG | 1.28 | 2.43 |
| CCGATTAACATCACGGAAATTCCTGATGTTAATCGGGTCTTGATTCGCTTGACGCTGCTG | 1.83 | 4.88 |
| CCGATTAACATCACAGGGTTTCCTGATGTTAATCGGGTCTTGATTCGCTTGACGCTGCTG | 2.82 | 1.57 |
| CCGATTAACATCAGGAAAGTACATGATGTTAATCGGGTCTTGATTCGCTTGACGCTGCTG | 6.88 | 1.61 |
| CCGATTAACATCACGGAAACTCCTGATGTTAATCGGGTCTTGATTCGCTTGACGCTGCTG | 1.23 | 3.4 |
| CCGATTAACATCACGGAATTCCGTGATGTTAATCGGGTCTTGATTCGCTTGACGCTGCTG | 1.22 | 1.25 |
| CCGATTAACATCAGGAAATTACATGATGTTAATCGGGTCTTGATTCGCTTGACGCTGCTG | 5.09 | 1.17 |
| CCGATTAACATCAGAAAATTTCCTGATGTTAATCGGGTCTTGATTCGCTTGACGCTGCTG | 1.75 | 2.09 |
| CCGATTAACATCAAGGAAAATCCTGATGTTAATCGGGTCTTGATTCGCTTGACGCTGCTG | 1.5 | 3.1 |
| CCGATTAACATCAGGGCTTTCCATGATGTTAATCGGGTCTTGATTCGCTTGACGCTGCTG | 3.94 | 3.39 |
